# Records with an inconclusive call do not appear. Active and inactive are the calls of the source. Rule for the calls, unless noted: active = hit-call score of the fitted dose curve at least 0.9, where 1 is the maximum; inactive = score below 0.9.
# Columns and labels:
# [1] = CCTE_Deisenroth_AIME_384WELL_CTox_Active: Cytotoxicity Assessment (CTOX) in CCTE's 384-well Estrogen Receptor Transactivation Assay with AIME metabolic competence (metabolism positive), Deisenroth Lab (AID 2284037; active = hit-call score of the fitted dose curve at least 0.9, where 1 is the maximum;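 note: chemicals first conditioned 2 h by alginate-bound induced rat liver S9 before cells; activity means signal loss indicating cell death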)
# Summary of the method: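 Chemicals pre-incubated 2 hours with alginate-immobilised phenobarbital/beta-naphthoflavone-induced male Sprague Dawley rat liver S9, then conditioned medium applied 24 hour to VM7Luc4E2 cells. Viability by fluorogenic protease substrate; 10-point series 0.002 - 200 uM.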
# [2] = CCTE_Deisenroth_AIME_384WELL_CTox_Inactive: Cytotoxicity Assessment (CTOX) in CCTE's 384-well Estrogen Receptor Transactivation Assay without AIME metabolic competence (metabolism negative), Deisenroth Lab (AID 2284039; active = hit-call score of the fitted dose curve at least 0.9, where 1 is the maximum;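 note: cell viability via live-cell protease substrate cleaved to fluorescent probe; cells exposed 24 h to medium preincubated 2 h with alginate-water beads without S9; loss of fluorescence signal means loss of viability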)
# Summary of the method: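 Fluorescent protease-substrate viability readout after 24 h exposure of VM7Luc4E2 cells to conditioned medium. Chemicals (0.002–200 uM) first sat 2 h over alginate-water beads, no S9. Data fitted bidirectionally, loss of signal meaning viability loss.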
# [3] = biological target: Estrogen receptor (Homo sapiens) (UniProt P03372); test: CCTE_Deisenroth_AIME_384WELL_LUC_Shift: CCTE's 384-well Estrogen Receptor Transactivation Assay with AIME metabolic competence data shift (ERTA luciferase; difference in metabolism positive and negative), Deisenroth Lab (AID 2284041);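 note: shift is response with S9 minus without S9 so positive means metabolism raised ER signal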
# Summary of the method: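 Chemicals (0.002–200 uM, 10 points) pre-incubated 2 h with alginate-encapsulated induced male Sprague Dawley rat liver S9 or S9-free, then medium applied 24 h to VM7Luc4E2 cells; luciferase. Endpoint is per-concentration difference, S9-positive minus negative.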
# [4] = CCTE_Shafer_MEA_dev_firing_rate_mean: CCTE's Neural Network Formation Assay for Mean Firing Rate, Shafer Lab (AID 2284031)
# Summary of the method: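 Spike frequency (spikes/recording length, averaged over active electrodes) was recorded on days 5, 7, 9 and 12 and collapsed to AUC; rat cortical cultures received compound continuously over 12 days of network development.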
# [5] = CCTE_Shafer_MEA_dev_per_burst_spike_percent: CCTE's Neural Network Formation Assay for Percent of Spikes in a Burst, Shafer Lab (AID 2284032)
# Summary of the method: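 Value is trapezoidal AUC over recordings on days 5, 7, 9 and 12 of the well-mean fraction of spikes falling in single-electrode bursts; rat cortical cultures exposed continuously from plating, treatment renewed DIV 5 and 9, fitted downward against DMSO.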
# [6] = CCTE_Shafer_MEA_dev_burst_rate: CCTE's Neural Network Formation Assay for Burst Rate, Shafer Lab (AID 2284042)
# Summary of the method: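 Exposure ran continuously over 12 days of network development in rat cortical cultures, with compound refreshed during full media changes on DIV 5 and 9. Single-electrode bursts per recording time, well-mean over active electrodes, trapezoidal AUC across days 5–12, fitted downward relative to DMSO.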
# [7] = CCTE_Shafer_MEA_dev_active_electrodes_number: CCTE's Neural Network Formation Assay for Number of Active Electrodes, Shafer Lab (AID 2284040; active = hit-call score of the fitted dose curve at least 0.9, where 1 is the maximum)
# Summary of the method: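 Counts electrodes per well firing at least 5 spikes/min, recorded on days 5, 7, 9 and 12 in rat cortical cultures dosed continuously from plating (treatment refreshed DIV 5, 9). Value is the area under the curve over recordings, fitted downward relative to DMSO.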
# Sequence of Estrogen receptor (Homo sapiens) (P03372 whole entry, looked up): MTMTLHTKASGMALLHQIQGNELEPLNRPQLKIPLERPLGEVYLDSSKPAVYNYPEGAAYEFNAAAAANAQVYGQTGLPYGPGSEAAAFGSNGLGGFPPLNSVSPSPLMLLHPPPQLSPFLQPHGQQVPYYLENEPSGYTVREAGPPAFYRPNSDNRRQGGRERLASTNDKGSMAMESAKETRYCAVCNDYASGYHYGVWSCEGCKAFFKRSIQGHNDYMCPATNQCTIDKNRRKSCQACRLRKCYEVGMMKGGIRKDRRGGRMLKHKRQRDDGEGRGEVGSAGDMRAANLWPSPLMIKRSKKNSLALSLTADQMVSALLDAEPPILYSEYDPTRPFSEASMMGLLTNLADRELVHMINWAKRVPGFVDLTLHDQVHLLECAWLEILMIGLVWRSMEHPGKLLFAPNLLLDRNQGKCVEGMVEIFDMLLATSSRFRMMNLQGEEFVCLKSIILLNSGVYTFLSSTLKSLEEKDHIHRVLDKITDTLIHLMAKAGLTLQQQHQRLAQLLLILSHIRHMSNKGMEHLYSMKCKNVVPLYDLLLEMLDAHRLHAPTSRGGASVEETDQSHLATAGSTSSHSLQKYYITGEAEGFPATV
smiles,measurement,setting,value
NC(=NCCCCCCN=C(N)/N=C(\N)Nc1ccc(Cl)cc1)/N=C(\N)Nc1ccc(Cl)cc1,AC50,[1],59.5 µM (active)
same,AC50,[2],46.8 µM (active)
same,outcome,[3],inactive
O=C(C=C(O)C(F)(F)F)C(F)(F)F,outcome,[4],inactive
same,outcome,[5],inactive
same,outcome,[6],inactive
FCOC(C(F)(F)F)C(F)(F)F,outcome,[4],inactive
same,outcome,[5],inactive
same,outcome,[7],inactive
same,outcome,[6],inactive
CCCCCCCCCCCCOS(=O)(=O)O,AC50,[1],143 µM (active)
same,AC50,[2],147 µM (active)
Cc1ccc(S(=O)(=O)O)cc1,outcome,[2],inactive
Cc1cc(Cc2cc(C)cc(C(C)(C)C)c2O)c(O)c(C(C)(C)C)c1,AC50,[1],43.1 µM (active)
same,AC50,[2],41.8 µM (active)
same,outcome,[3],inactive
NC(C(F)(F)F)C(F)(F)F,outcome,[4],inactive
same,outcome,[5],inactive
same,outcome,[7],inactive
same,outcome,[6],inactive
FC(F)=C(F)C(F)(F)C(F)(F)C(F)(F)C(F)F,outcome,[4],inactive
same,outcome,[5],inactive
same,outcome,[6],inactive
CN(CCO)S(=O)(=O)C(F)(F)C(F)(F)C(F)(F)C(F)(F)C(F)(F)C(F)(F)C(F)(F)C(F)(F)F,outcome,[4],inactive
same,outcome,[5],inactive
same,outcome,[6],inactive

# Source: PubChem BioAssay (EPA / NIEHS)
